The target in assay [1] is Luciferin 4-monooxygenase (Photinus pyralis) (UniProt P08659). Nature of the assay: Biochemical firefly luciferase enzyme assay for NPC (AID 624030). Also: nearly all actives have a fitted effect of over 70% in size. Also: potency is read from the fitted curve at half-maximal effect. The procedure, abridged:
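Counter-screen for direct inhibition of the luciferase enzyme by approved-drug library compounds, run at 10 nM enzyme in 50 mM Tris acetate (final). Luminescence was read within 5 min of enzyme-buffer addition and normalized to PTC124 versus DMSO (0%).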

In assay [2] the target is Voltage-gated inwardly rectifying potassium channel KCNH2 (Homo sapiens) (UniProt Q12809). Nature of the assay: qHTS Assay for Small Molecule Inhibitors of the Human hERG Channel Activity (AID 588834).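 Also: lower thallium flux fluorescence means stronger hERG block; nearly all actives have a fitted effect of over 50% in size.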 Also: potency is read from the fitted curve at half-maximal effect. An outline of the steps:
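Concentration-response qHTS measuring drop in thallium-sensitive dye signal. U2OS cells carrying BacMam hERG; compound exposure ~10 min, then stimulation buffer and 2 min read at 1 sec intervals.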
(qHTS replaces the single test concentration by a dilution series.)

Assay [3] in a line: qHTS of Trypanosoma Brucei Inhibitors: LOPAC Validation (AID 624147). The procedure, abridged: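 Assay buffer: 50 mM TEA pH 7.2, 100 mM KCl, 10 mM MgCl2, 0.05% BSA, 0.01% Tween-20. Pyruvate kinase from T. brucei plus substrate met compound, then ADP (130 uM final). Luminescence was read post 45 min RT.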
For assay [4], the target named is Glucagon-like peptide 1 receptor (Homo sapiens) (UniProt P43220). In words: qHTS of GLP-1 Receptor Agonists: LOPAC Validation (AID 624148).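 Also: higher luminescence signal means agonism.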 The procedure, abridged: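 HEK293 cells stably co-expressing a cAMP-responsive luciferase reporter and a hypersensitive GLP-1R were plated 12 h at 37 °C and exposed to compounds for 4-6 hr at 37 °C, 5% CO2. Luminescence was read 12 min after adding detection reagent.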
Chain of Glucagon-like peptide 1 receptor (Homo sapiens) (P43220 whole entry, looked up): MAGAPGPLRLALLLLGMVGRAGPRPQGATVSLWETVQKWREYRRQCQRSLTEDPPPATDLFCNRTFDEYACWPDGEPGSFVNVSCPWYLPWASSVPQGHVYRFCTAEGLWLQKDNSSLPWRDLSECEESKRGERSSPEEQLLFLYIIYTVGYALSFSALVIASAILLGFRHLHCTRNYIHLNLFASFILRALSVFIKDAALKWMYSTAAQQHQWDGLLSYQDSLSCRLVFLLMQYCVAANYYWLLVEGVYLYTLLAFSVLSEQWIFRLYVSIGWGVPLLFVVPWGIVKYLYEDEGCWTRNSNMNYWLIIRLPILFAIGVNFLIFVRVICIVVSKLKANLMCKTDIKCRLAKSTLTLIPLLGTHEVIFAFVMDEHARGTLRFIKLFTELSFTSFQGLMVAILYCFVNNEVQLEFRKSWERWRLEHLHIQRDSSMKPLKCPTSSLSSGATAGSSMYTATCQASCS

A short description of assay [5]: qHTS of Nrf2 Activators: LOPAC Validation (AID 624149). An outline of the steps:
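ARE reporter activation measured in AREc32 firefly luciferase cells after 24 hr compound exposure; Steady-Glo luminescence.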

Assay [6] is described as follows: HTS Assay for Allosteric Antagonists of the Human D2 Dopamine Receptor: Hit Validation in HTRF (AID 624455).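 Also: stable D1 dopamine receptor cell line scored for blocking the D1 response.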 An outline of the steps:
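Signal from an HTRF read-out in D1-expressing stable cells gave hit activity as inhibition of the D1 response.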
Background: In TR-FRET formats the signal depends on donor and acceptor labels being close together.

Assay [7] concerns the target Glutaminase kidney isoform, mitochondrial (Homo sapiens) (UniProt O94925). In words: qHTS for Inhibitors of Glutaminase (GLS): LOPAC Validation (AID 624146).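 Also: glutamate product detected by oxidase and peroxidase coupled Amplex red fluorescence gain; series mostly up to about 46 µM; nearly all actives have a fitted effect of over 60% in size.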 The procedure, abridged: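 Assay buffer: 45 mM KH2PO4 pH 8.2, 0.02% Tween-20. hKGA acts on L-glutamine (1 mM solution added); product glutamate is reported by an oxidase/peroxidase Amplex Red coupling, with fluorescence taken at baseline and 30 min.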

Assay [8] is described as follows: S16 Schwann cell PMP22 intronic element beta-lactamase assay (AID 624044; calls by dose curve; also: potency is read from the fitted curve at half-maximal effect; nearly all actives have a fitted effect of over 15% in size). The procedure, abridged:
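Rat S16 Schwann cells with beta-Lac driven by a PMP22 intronic element, compound-treated 24 h at 37 °C. LiveBLAzer FRET B/G read: 460 nm normalized to potassium clavulanate vs DMSO; 535 nm FRET as viability; concentration-effect curves classified.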

SMILES strings stand for the structures. Inconclusive results are not listed. Where a call stands in place of a potency, no number is given. Calls of active or inactive are those of the source. Unless noted, calls follow the shape of the dose curve; as a rule, active = well fitted curve in the direction sought with a large enough effect; inconclusive = small, poorly fitted or top-dose-only effect, or another doubt; inactive = no such curve, though single readings can be large; an effect the other way counts as inactive or inconclusive.

Chain of Voltage-gated inwardly rectifying potassium channel KCNH2 (Homo sapiens) (Q12809 whole entry, looked up): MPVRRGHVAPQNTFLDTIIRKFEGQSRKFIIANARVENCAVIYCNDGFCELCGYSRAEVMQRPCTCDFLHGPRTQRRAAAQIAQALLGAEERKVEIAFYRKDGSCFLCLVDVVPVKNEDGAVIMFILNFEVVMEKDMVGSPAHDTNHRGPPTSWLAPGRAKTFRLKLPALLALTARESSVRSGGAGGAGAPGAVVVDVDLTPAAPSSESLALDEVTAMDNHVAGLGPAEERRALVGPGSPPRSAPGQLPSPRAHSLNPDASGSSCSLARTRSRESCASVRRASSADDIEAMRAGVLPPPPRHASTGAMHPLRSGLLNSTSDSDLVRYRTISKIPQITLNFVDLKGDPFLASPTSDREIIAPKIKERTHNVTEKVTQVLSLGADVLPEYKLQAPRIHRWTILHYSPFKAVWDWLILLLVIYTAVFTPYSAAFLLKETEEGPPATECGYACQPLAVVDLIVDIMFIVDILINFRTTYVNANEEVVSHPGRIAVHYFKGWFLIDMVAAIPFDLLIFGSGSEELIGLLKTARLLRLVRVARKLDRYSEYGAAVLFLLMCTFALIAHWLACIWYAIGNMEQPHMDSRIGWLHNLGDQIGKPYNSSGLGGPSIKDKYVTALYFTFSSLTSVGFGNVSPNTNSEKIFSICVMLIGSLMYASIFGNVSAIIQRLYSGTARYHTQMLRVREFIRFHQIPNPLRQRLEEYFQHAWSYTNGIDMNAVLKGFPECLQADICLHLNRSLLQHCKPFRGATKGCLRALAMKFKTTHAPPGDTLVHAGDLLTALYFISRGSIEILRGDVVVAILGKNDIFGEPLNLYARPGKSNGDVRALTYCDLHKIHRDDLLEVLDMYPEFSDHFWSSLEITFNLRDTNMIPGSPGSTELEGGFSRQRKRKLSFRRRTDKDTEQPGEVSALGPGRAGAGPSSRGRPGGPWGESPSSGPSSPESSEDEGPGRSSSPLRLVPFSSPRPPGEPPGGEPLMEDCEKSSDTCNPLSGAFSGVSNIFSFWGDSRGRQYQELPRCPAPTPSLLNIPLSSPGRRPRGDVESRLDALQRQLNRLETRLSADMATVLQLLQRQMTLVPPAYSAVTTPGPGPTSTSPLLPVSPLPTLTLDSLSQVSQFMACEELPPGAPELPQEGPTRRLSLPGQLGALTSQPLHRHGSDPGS
Chain of Luciferin 4-monooxygenase (Photinus pyralis) (P08659 whole entry, looked up): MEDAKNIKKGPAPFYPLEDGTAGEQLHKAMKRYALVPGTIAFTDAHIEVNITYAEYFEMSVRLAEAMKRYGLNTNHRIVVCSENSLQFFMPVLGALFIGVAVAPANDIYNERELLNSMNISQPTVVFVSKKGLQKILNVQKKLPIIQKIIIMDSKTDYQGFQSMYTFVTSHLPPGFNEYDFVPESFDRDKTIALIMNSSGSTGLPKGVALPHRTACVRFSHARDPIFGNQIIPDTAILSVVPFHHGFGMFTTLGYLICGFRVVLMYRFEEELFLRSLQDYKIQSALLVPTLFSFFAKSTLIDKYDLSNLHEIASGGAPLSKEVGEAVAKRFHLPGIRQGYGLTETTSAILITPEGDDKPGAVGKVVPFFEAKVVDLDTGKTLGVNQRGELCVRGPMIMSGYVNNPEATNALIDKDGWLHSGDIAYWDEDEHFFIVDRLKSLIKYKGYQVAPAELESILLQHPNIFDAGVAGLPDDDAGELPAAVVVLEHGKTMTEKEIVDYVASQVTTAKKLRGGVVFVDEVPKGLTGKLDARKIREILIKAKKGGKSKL
Chain of Glutaminase kidney isoform, mitochondrial (Homo sapiens) (O94925 whole entry, looked up, canonical isoform): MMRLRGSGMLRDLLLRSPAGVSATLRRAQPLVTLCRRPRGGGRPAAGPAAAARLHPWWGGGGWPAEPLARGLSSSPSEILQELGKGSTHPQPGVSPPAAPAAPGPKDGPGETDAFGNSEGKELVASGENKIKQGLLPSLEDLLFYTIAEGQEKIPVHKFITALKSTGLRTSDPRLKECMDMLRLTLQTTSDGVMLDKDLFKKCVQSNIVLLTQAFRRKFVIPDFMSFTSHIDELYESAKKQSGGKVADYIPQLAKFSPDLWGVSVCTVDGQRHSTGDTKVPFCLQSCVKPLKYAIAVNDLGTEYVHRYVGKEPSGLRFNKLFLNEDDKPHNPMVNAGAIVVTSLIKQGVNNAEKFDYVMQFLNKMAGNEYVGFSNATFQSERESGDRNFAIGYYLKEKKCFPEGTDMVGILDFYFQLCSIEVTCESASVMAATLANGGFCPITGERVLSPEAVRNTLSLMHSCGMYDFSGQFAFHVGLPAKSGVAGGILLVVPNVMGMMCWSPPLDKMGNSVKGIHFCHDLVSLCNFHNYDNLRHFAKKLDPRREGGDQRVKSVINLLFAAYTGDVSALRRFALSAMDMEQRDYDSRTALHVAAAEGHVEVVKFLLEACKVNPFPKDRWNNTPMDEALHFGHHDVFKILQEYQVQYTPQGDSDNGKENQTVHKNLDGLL

Regarding `O=C1OC2(c3ccccc31)c1cc(I)c(O)c(I)c1Oc1c2cc(I)c(O)c1I`, the Potency in assay [1] was 14.4 µM (active).
Take `CC(C)(C)C(=O)OCOC(=O)C1N2C(=O)CC2S(=O)(=O)C1(C)C` (configuration not stated): in assay [1], the Potency result was “inactive”.
On to `CN(C)c1cc2c(Nc3ccc4c(cnn4Cc4ccccc4)c3)ncnc2cn1`, for which the Potency entry in assay [2] was “inactive”. In addition, the compound was called inactive in assay [3], in assay [4], in assay [5] and in assay [6].
Consider `C[C@H](CN1CCCC1)C(=O)c1ccc(C(F)(F)F)cc1`, for which the Potency result in assay [1] was “inactive”.
Same read-out and setting: for `CC(C)(C)c1nnc(NS(=O)(=O)c2ccccc2)s1` the value was “inactive”.
For the compound `Nc1c[n+](N2CCOCC2)no1`, the Potency result in assay [1] is “inactive”.
Turning to `O=[N+]([O-])c1ccc(-c2nc(-c3ccc(F)cc3)c(-c3ccncc3)[nH]2)cc1`, in assay [2], the Potency was 8.91 µM (active). In assay [7], the Potency result was “inactive”. Further, the call in assay [3], in assay [4], in assay [5] and in assay [6] was inactive.
`CN(C)C(=O)CNC(=O)Cc1ccccc1`: the Potency result in assay [1] is “inactive”.
Consider `CCOC(=O)c1ccc(OCCN2C[C@H](O)[C@@H](O)[C@H](O)[C@H]2CO)cc1`, for which the Potency entry in assay [1] is “inactive”.
Regarding `Cn1cnc2c(NCc3ccccc3)nc(NCCO)nc21`, the Potency result in assay [2] and in assay [7] was “inactive” each time. Besides, the compound was classed as inactive in assay [3], in assay [4], in assay [5] and in assay [6].
Regarding `CCOC(=O)Cn1cccc1-c1nc(-c2ccc(OC)cc2)c(-c2ccc(OC)cc2)s1`, in assay [1], the Potency result was “inactive”.
Regarding `Cc1ccc(/C=N/n2c(-c3ccccc3)csc2=S)cc1`, the Potency result in assay [1] was “inactive”.
For `O=C1NC(c2cccc([N+](=O)[O-])c2)=CCN1c1ccccc1O`, the Potency entry in assay [2] is “inactive”. Moreover, the outcome in assay [3], in assay [4], in assay [5] and in assay [6] was inactive.
With `C[C@@H](C1=C(CCN(C)C)Cc2ccccc21)c1ccccn1`, the Potency entry in assay [1] was “inactive”.
Same read-out and setting: for `CC1CN(c2cc3c(cc2F)c(=O)c(C(=O)O)cn3-c2ccc(F)cc2F)CCN1` (configuration not stated) the value was “inactive”; for `O=[N+]([O-])c1nccn1CO[C@@H](CO)[C@H](O)CO`, “inactive”.
Regarding `CN1C(=O)CC(C)(c2ccccc2)C1=O` (configuration not stated), in assay [1], the Potency entry was “inactive”.
Consider `O=C1NC2CCCCN2C12CCN(CCCN1c3ccccc3CCc3ccc(Cl)cc31)CC2` (configuration not stated), for which, in assay [1], the Potency result is “inactive”.
Still for that read-out and setting: for `O=C(NN1CCCC1)NS(=O)(=O)c1ccc(Cl)cc1` the value was “inactive”.
For the compound `O=C(O)CNC(=O)CNC(=O)CNC(=O)CSC(=O)c1ccccc1`, in assay [1], the Potency result was “inactive”.
In the case of `Brc1ccc([C@H]2CN3CCSC3=N2)cc1`, the Potency in assay [2] was 11.2 µM (active). Also, the Potency result in assay [7] was “inactive”. Besides, the compound was classed as inactive in assay [3], in assay [4], in assay [5] and in assay [6].
Consider `N#C/C(=C1/SC[C@@H](c2ccc(Cl)cc2Cl)S1)n1ccnc1`, for which the Potency result in assay [1] is “inactive”.
Take `CN1C(CSCC(F)(F)F)Nc2cc(Cl)c(S(N)(=O)=O)cc2S1(=O)=O` (configuration not stated): the Potency result in assay [1] is “inactive”.
Consider `COc1ccccc1N1CCN(CCN2C(=O)CC3(CCCC3)CC2=O)CC1`, for which the Potency in assay [2] is 1.12 µM (active). The Potency entry in assay [7] was “inactive”. Moreover, the compound was called inactive in assay [3], in assay [4], in assay [5] and in assay [6].
Turning to `CCCc1c2oc(C(=O)O)cc(=O)c2cc2c(=O)cc(C(=O)O)n(CC)c12`, in assay [1], the Potency entry is “inactive”.
In the case of `CC(C(=O)O)c1ccc(/C=C2\CCCCC2=O)cc1` (configuration not stated), in assay [1], the Potency was 16.1 µM (active).
In the case of `C[N+](C)(C)CCO`, the Potency entry in assay [2], in assay [1] and in assay [7] was “inactive” throughout. Moreover, the compound was classed as inactive in assay [3], in assay [4], in assay [5] and in assay [6].
Regarding `CCOC(=O)NNc1nncc2ccccc12`, the Potency result in assay [1] was “inactive”.
The same measure, in the same setting: in the case of `CN(C(=O)C(Cl)Cl)c1ccc(OC(=O)c2ccco2)cc1` it was “inactive”; in that of `O=C(CCCCC(=O)Nc1c(I)cc(I)c(C(=O)O)c1I)Nc1c(I)cc(I)c(C(=O)O)c1I`, “inactive”.
As to `Cc1nn(-c2ccccc2)c(C)c1/C=N/N1CCN(Cc2ccccc2)CC1`, the Potency result in assay [7] is “inactive”. Besides, the call in assay [3], in assay [4], in assay [5] and in assay [6] was inactive.
Consider `COc1ccccc1OCC1CNC(=O)O1` (configuration not stated), for which the Potency entry in assay [1] was “inactive”.
In the case of `O=C1NC(=O)/C(=C/c2ccc3c(c2)OC(F)(F)O3)S1`, the Potency entry in assay [7] is “inactive”. Besides, the result in assay [3], in assay [4], in assay [5] and in assay [6] was inactive.
Regarding `O=C(COCCOCCOCC(=O)Nc1c(I)cc(I)c(C(=O)O)c1I)Nc1c(I)cc(I)c(C(=O)O)c1I`, the Potency result in assay [1] was “inactive”.
The same measure, in the same setting: for `CC(C(O)c1ccccc1)N(C)CCOC(c1ccccc1)c1ccccc1` (configuration not stated) the value was “inactive”.
Turning to `CCCCCCCCCCCCCC[N+](C)(C)C`, the Potency in assay [8] is 25.1 µM (active).
For the compound `CCC1(c2cnc[nH]2)Cc2ccccc2C1`, in assay [1], the Potency entry is “inactive”.
Turning to `CCN(CC)CCNC(=O)c1ccc(NS(C)(=O)=O)cc1`, the Potency result in assay [1] and in assay [7] was “inactive” in each case. In addition, the result in assay [3], in assay [4], in assay [5] and in assay [6] was inactive.
Regarding `Oc1ccc(CCNCCCCCCNCCc2ccccc2)cc1O`, the Potency entry in assay [1] is “inactive”.
Same read-out and setting: in the case of `CC(COc1ccccc1)NN` (configuration not stated) it was “inactive”; in that of `CC(NN)c1ccccc1` (configuration not stated), “inactive”; in that of `COc1cc(C(=O)NC2CCCNC2)cc(OC)c1OC` (configuration not stated), “inactive”.
Same read-out and setting: in the case of `CCOc1ccc(NS(=O)(=O)c2ccc(N)cc2)nn1` it was “inactive”; in that of `CCCCCC1Nc2cc(C(F)(F)F)c(S(N)(=O)=O)cc2S(=O)(=O)N1` (configuration not stated), “inactive”; in that of `O=C1NCCN1CCN1CCC(c2cn(-c3ccc(F)cc3)c3ccc(Cl)cc23)CC1`, “inactive”.
